{"source": "PubChem BioAssay AID1508601", "about": "(ICCB-Longwood Screening Facility, Harvard Medical School, 2020)", "key": {"[1]": {"assay": "nuclear p53 accumulation, HPV+ cells – imaging, p53-positive nuclei imaging, 24 h, 48 h (AID 1508601)", "details": "24/48 h"}, "[2]": {"molecular_target": "Cellular tumor antigen p53 (Homo sapiens) (UniProt P04637)", "sequence (P04637 whole entry, looked up)": "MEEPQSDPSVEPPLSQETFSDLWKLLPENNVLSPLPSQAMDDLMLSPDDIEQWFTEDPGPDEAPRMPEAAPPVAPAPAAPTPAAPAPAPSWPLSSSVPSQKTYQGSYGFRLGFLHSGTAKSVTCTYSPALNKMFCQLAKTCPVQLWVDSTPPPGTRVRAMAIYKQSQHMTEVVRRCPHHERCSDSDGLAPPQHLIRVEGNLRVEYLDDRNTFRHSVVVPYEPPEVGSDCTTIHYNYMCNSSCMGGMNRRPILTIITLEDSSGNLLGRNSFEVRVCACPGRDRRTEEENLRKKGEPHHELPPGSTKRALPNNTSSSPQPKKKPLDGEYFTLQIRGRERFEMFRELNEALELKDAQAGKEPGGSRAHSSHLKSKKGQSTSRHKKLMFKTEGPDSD", "assay": "nuclear p53 accumulation, HPV+ cells – imaging, p53-positive nuclei imaging, 24 h, 48 h (AID 1508601)", "details": "24/48 h, stronger effect = higher value"}, "[3]": {"details": "measured here: cell number at 24 h, Library stock concentration: 3.33 mM"}, "[4]": {"details": "measured here: cell number at 48 h, Library stock concentration: 3.33 mM"}, "[5]": {"details": "Library stock concentration: 3.33 mM"}, "[6]": {"details": "measured here: p53 positive nuclei at 24 h, Library stock concentration: 3.33 mM"}}, "note": "The campaign covered roughly 5,700 compounds. About 85 (1%) were called active. The sample holds actives, similar compounds and a random draw of the others, so the mix is not that of the screen. Rule as the data show it: active = p53-positive nuclei above about 36% (passing the limit was not always enough); inactive = the rest."}
{"compound": "Cc1[nH]c2ccccc2c1CCNCc1ccc(C=CC(=O)NO)cc1", "values": [{"measurement": "nuclei count, normalised", "setting": "[1]; [3]", "result": 37, "unit": "%"}, {"measurement": "nuclei count, normalised", "setting": "[1]; [4]", "result": 20.2, "unit": "%"}, {"measurement": "p53-positive nuclei, normalised", "setting": "[2]; [5]", "result": "107% (active)"}, {"measurement": "p53-positive nuclei, normalised", "setting": "[2]; [6]", "result": 92.9, "unit": "%"}]}
{"compound": "Cc1[nH]c2ccccc2c1CCNC(=O)c1cccs1", "values": [{"measurement": "nuclei count, normalised", "setting": "[1]; [3]", "result": 115, "unit": "%"}, {"measurement": "nuclei count, normalised", "setting": "[1]; [4]", "result": 109, "unit": "%"}, {"measurement": "p53-positive nuclei, normalised", "setting": "[2]; [5]", "result": "-0.163% (inactive)"}, {"measurement": "p53-positive nuclei, normalised", "setting": "[2]; [6]", "result": -0.341, "unit": "%"}]}
{"compound": "CN(C)Cc1ccc(S(=O)(=O)n2ccc(C=CC(=O)NO)c2)cc1", "values": [{"measurement": "nuclei count, normalised", "setting": "[1]; [3]", "result": 86.4, "unit": "%"}, {"measurement": "nuclei count, normalised", "setting": "[1]; [4]", "result": 84, "unit": "%"}, {"measurement": "p53-positive nuclei, normalised", "setting": "[2]; [5]", "result": "2.58% (inactive)"}, {"measurement": "p53-positive nuclei, normalised", "setting": "[2]; [6]", "result": 5, "unit": "%"}]}
{"compound": "NC(=O)c1ncn(C2OC(CO)C(O)C2O)c1O", "note": "(configuration not stated)", "values": [{"measurement": "nuclei count, normalised", "setting": "[1]; measured here: cell number at 24 h, Library stock concentration: 500 nM", "result": 107, "unit": "%"}, {"measurement": "nuclei count, normalised", "setting": "[1]; measured here: cell number at 24 h, Library stock concentration: 1.5 uM", "result": 106, "unit": "%"}, {"measurement": "nuclei count, normalised", "setting": "[1]; measured here: cell number at 24 h, Library stock concentration: 4.6 uM", "result": 114, "unit": "%"}, {"measurement": "nuclei count, normalised", "setting": "[1]; measured here: cell number at 24 h, Library stock concentration: 13.7 uM", "result": 113, "unit": "%"}, {"measurement": "nuclei count, normalised", "setting": "[1]; measured here: cell number at 24 h, Library stock concentration: 41 uM", "result": 103, "unit": "%"}, {"measurement": "nuclei count, normalised", "setting": "[1]; measured here: cell number at 24 h, Library stock concentration: 123 uM", "result": 107, "unit": "%"}, {"measurement": "nuclei count, normalised", "setting": "[1]; measured here: cell number at 24 h, Library stock concentration: 370 uM", "result": 112, "unit": "%"}, {"measurement": "nuclei count, normalised", "setting": "[1]; measured here: cell number at 24 h, Library stock concentration: 1.111 mM", "result": 97.9, "unit": "%"}, {"measurement": "nuclei count, normalised", "setting": "[1]; measured here: cell number at 24 h, Library stock concentration: 3.333 mM", "result": 106, "unit": "%"}, {"measurement": "nuclei count, normalised", "setting": "[1]; measured here: cell number at 24 h, Library stock concentration: 10 mM", "result": 104, "unit": "%"}, {"measurement": "nuclei count, normalised", "setting": "[1]; measured here: cell number at 48 h, Library stock concentration: 500 nM", "result": 106, "unit": "%"}, {"measurement": "nuclei count, normalised", "setting": "[1]; measured here: cell number at 48 h, Library stock concentration: 1.5 uM", "result": 107, "unit": "%"}, {"measurement": "nuclei count, normalised", "setting": "[1]; measured here: cell number at 48 h, Library stock concentration: 4.6 uM", "result": 110, "unit": "%"}, {"measurement": "nuclei count, normalised", "setting": "[1]; measured here: cell number at 48 h, Library stock concentration: 13.7 uM", "result": 108, "unit": "%"}, {"measurement": "nuclei count, normalised", "setting": "[1]; measured here: cell number at 48 h, Library stock concentration: 41 uM", "result": 107, "unit": "%"}, {"measurement": "nuclei count, normalised", "setting": "[1]; measured here: cell number at 48 h, Library stock concentration: 123 uM", "result": 107, "unit": "%"}, {"measurement": "nuclei count, normalised", "setting": "[1]; measured here: cell number at 48 h, Library stock concentration: 370 uM", "result": 113, "unit": "%"}, {"measurement": "nuclei count, normalised", "setting": "[1]; measured here: cell number at 48 h, Library stock concentration: 1.111 mM", "result": 105, "unit": "%"}, {"measurement": "nuclei count, normalised", "setting": "[1]; measured here: cell number at 48 h, Library stock concentration: 3.333 mM", "result": 108, "unit": "%"}, {"measurement": "nuclei count, normalised", "setting": "[1]; measured here: cell number at 48 h, Library stock concentration: 10 mM", "result": 102, "unit": "%"}, {"measurement": "p53-positive nuclei, normalised", "setting": "[2]; Library stock concentration: 500 nM", "result": "-0.204% (inactive)"}, {"measurement": "p53-positive nuclei, normalised", "setting": "[2]; Library stock concentration: 1.5 uM", "result": "-0.0465% (inactive)"}, {"measurement": "p53-positive nuclei, normalised", "setting": "[2]; Library stock concentration: 4.6 uM", "result": "0.0159% (inactive)"}, {"measurement": "p53-positive nuclei, normalised", "setting": "[2]; Library stock concentration: 13.7 uM", "result": "-0.0544% (inactive)"}, {"measurement": "p53-positive nuclei, normalised", "setting": "[2]; Library stock concentration: 41 uM", "result": "-0.167% (inactive)"}, {"measurement": "p53-positive nuclei, normalised", "setting": "[2]; Library stock concentration: 123 uM", "result": "-0.128% (inactive)"}, {"measurement": "p53-positive nuclei, normalised", "setting": "[2]; Library stock concentration: 370 uM", "result": "-0.0645% (inactive)"}, {"measurement": "p53-positive nuclei, normalised", "setting": "[2]; Library stock concentration: 1.111 mM", "result": "-0.129% (inactive)"}, {"measurement": "p53-positive nuclei, normalised", "setting": "[2]; Library stock concentration: 3.333 mM", "result": "-0.208% (inactive)"}, {"measurement": "p53-positive nuclei, normalised", "setting": "[2]; Library stock concentration: 10 mM", "result": "-0.16% (inactive)"}, {"measurement": "p53-positive nuclei, normalised", "setting": "[2]; measured here: p53 positive nuclei at 24 h, Library stock concentration: 500 nM", "result": -0.239, "unit": "%"}, {"measurement": "p53-positive nuclei, normalised", "setting": "[2]; measured here: p53 positive nuclei at 24 h, Library stock concentration: 1.5 uM", "result": -0.0183, "unit": "%"}, {"measurement": "p53-positive nuclei, normalised", "setting": "[2]; measured here: p53 positive nuclei at 24 h, Library stock concentration: 4.6 uM", "result": -0.139, "unit": "%"}, {"measurement": "p53-positive nuclei, normalised", "setting": "[2]; measured here: p53 positive nuclei at 24 h, Library stock concentration: 13.7 uM", "result": -0.19, "unit": "%"}, {"measurement": "p53-positive nuclei, normalised", "setting": "[2]; measured here: p53 positive nuclei at 24 h, Library stock concentration: 41 uM", "result": -0.128, "unit": "%"}, {"measurement": "p53-positive nuclei, normalised", "setting": "[2]; measured here: p53 positive nuclei at 24 h, Library stock concentration: 123 uM", "result": 0.0805, "unit": "%"}, {"measurement": "p53-positive nuclei, normalised", "setting": "[2]; measured here: p53 positive nuclei at 24 h, Library stock concentration: 370 uM", "result": -0.0891, "unit": "%"}, {"measurement": "p53-positive nuclei, normalised", "setting": "[2]; measured here: p53 positive nuclei at 24 h, Library stock concentration: 1.111 mM", "result": -0.183, "unit": "%"}, {"measurement": "p53-positive nuclei, normalised", "setting": "[2]; measured here: p53 positive nuclei at 24 h, Library stock concentration: 3.333 mM", "result": -0.128, "unit": "%"}, {"measurement": "p53-positive nuclei, normalised", "setting": "[2]; measured here: p53 positive nuclei at 24 h, Library stock concentration: 10 mM", "result": -0.0747, "unit": "%"}]}
